From PubChem BioAssay AID1159580 (chemical genetic matrix, 2015)
Among all 5,500 compounds or so, about 2,000 (36%) were called active. Another 18% or so got no clear call; they are omitted. No stated cut-off is given here; in the data, active means normalized growth mostly below about 0.91 (no sharp cut-off); inconclusive means no clear call, values can overlap the other calls; inactive means mostly above about 0.92. The list shows a part of the results.

Test: chemical genetic growth profiling, strain panel (AID 1159580);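 further: tested at 20 µM; growth read once vehicle control cultures reached saturation at 30 °C; 1 = growth at the plate median or of vehicle wells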
Settings: growth OD

Measured: normalized growth

C[C@]12C=CC(=O)C=C1CCC1C2[C@@H](O)C[C@@]2(C)C1CC[C@]2(O)C(=O)CO (stereo not given in full)
inactive: S. cerevisiae deletion strains, locus YJR075W, strain HOC1, stronger effect = lower value 0.993 | S. cerevisiae deletion strains, locus YKL009W, strain mrt4, stronger effect = lower value 0.976 | S. cerevisiae deletion strains, locus YKL068W, stronger effect = lower value 0.991 | S. cerevisiae deletion strains, locus YKL085W, strain MDH1 (second series), stronger effect = lower value 0.98 | S. cerevisiae deletion strains, locus YKL085W, strain MDH1, stronger effect = lower value 0.98 | S. cerevisiae deletion strains, locus YKL160W, strain elf1, stronger effect = lower value 0.981 | S. cerevisiae deletion strains, locus YKL190W, strain CNB1, stronger effect = lower value 0.996 | S. cerevisiae deletion strains, locus YKR001C, strain vps1, stronger effect = lower value 0.991 | S. cerevisiae deletion strains, locus YKR026C, strain gcn3, stronger effect = lower value 0.997 | S. cerevisiae deletion strains, locus YKR091W, strain srl3, stronger effect = lower value 0.999 | S. cerevisiae deletion strains, locus YLL001W, strain dnm1, stronger effect = lower value 0.978 | S. cerevisiae deletion strains, locus YLL026W, stronger effect = lower value 0.995 | S. cerevisiae deletion strains, locus YLL041C, strain sdh2, stronger effect = lower value 0.989 | S. cerevisiae deletion strains, locus YLR027C, strain aat2, stronger effect = lower value 0.995 | S. cerevisiae deletion strains, locus YLR039C, strain RIC1, stronger effect = lower value 0.974 | S. cerevisiae deletion strains, locus YLR058C, strain SHM2, stronger effect = lower value 0.994 | S. cerevisiae deletion strains, locus YLR102C, strain apc9, stronger effect = lower value 0.98 | S. cerevisiae deletion strains, locus YLR113W, strain HOG1, stronger effect = lower value 1.01 | S. cerevisiae deletion strains, locus YLR221C, strain rsa3, stronger effect = lower value 1.01 | S. cerevisiae deletion strains, locus YLR258W, strain gsy2, stronger effect = lower value 0.991 | S. cerevisiae deletion strains, locus YLR262C, strain YPT6 (second series), stronger effect = lower value 0.992 | S. cerevisiae deletion strains, locus YLR262C, strain YPT6, stronger effect = lower value 0.991 | S. cerevisiae deletion strains, locus YLR268W, strain sec22, stronger effect = lower value 0.948 | S. cerevisiae deletion strains, locus YLR320W, strain mms22, stronger effect = lower value 0.97 | S. cerevisiae deletion strains, locus YLR330W, strain CHS5, stronger effect = lower value 0.99 | S. cerevisiae deletion strains, locus YLR342W, strain FKS1 (second series), stronger effect = lower value 0.979 | S. cerevisiae deletion strains, locus YLR342W, strain FKS1, stronger effect = lower value 0.997 | S. cerevisiae deletion strains, locus YLR357W, strain rsc2, stronger effect = lower value 0.989 | S. cerevisiae deletion strains, locus YLR370C, strain arc18, stronger effect = lower value 0.988 | S. cerevisiae deletion strains, locus YLR371W, strain rom2, stronger effect = lower value 0.964 | S. cerevisiae deletion strains, locus YLR384C, strain iki3, stronger effect = lower value 0.991 | S. cerevisiae deletion strains, locus YLR418C, strain cdc73, stronger effect = lower value 0.98 | S. cerevisiae deletion strains, locus YML016C, strain PPZ1, stronger effect = lower value 0.988 | S. cerevisiae deletion strains, locus YML032C, strain rad52, stronger effect = lower value 0.972 | S. cerevisiae deletion strains, locus YML120C, strain ndi1, stronger effect = lower value 0.984 | S. cerevisiae deletion strains, locus YML124C, strain tub3, stronger effect = lower value 0.989 | S. cerevisiae deletion strains, locus YMR058W, strain fet3, stronger effect = lower value 0.996 | S. cerevisiae deletion strains, locus YMR078C, strain ctf18, stronger effect = lower value 0.974 | S. cerevisiae deletion strains, locus YMR125W, strain sto1, stronger effect = lower value 0.99 | S. cerevisiae deletion strains, locus YMR129W, stronger effect = lower value 0.993 | S. cerevisiae deletion strains, locus YMR205C, strain PFK2, stronger effect = lower value 0.998 | S. cerevisiae deletion strains, locus YMR223W, strain ubp8, stronger effect = lower value 1 | S. cerevisiae deletion strains, locus YMR231W, strain pep5, stronger effect = lower value 0.991 | S. cerevisiae deletion strains, locus YMR307W, strain GAS1, stronger effect = lower value 0.893 | S. cerevisiae deletion strains, locus YNL067W, strain RPL9B, stronger effect = lower value 1 | S. cerevisiae deletion strains, locus YNL071W, strain lat1, stronger effect = lower value 1 | S. cerevisiae deletion strains, locus YNL128W, strain TEP1, stronger effect = lower value 0.983 | S. cerevisiae deletion strains, locus YNL183C, strain NPR1, stronger effect = lower value 0.973 | S. cerevisiae deletion strains, locus YNL209W, strain ssb2, stronger effect = lower value 0.998 | S. cerevisiae deletion strains, locus YNL233W, strain BNI4, stronger effect = lower value 0.996 | S. cerevisiae deletion strains, locus YNL248C, strain rpa49, stronger effect = lower value 0.993 | S. cerevisiae deletion strains, locus YNL250W, strain rad50, stronger effect = lower value 0.967 | S. cerevisiae deletion strains, locus YNL271C, strain bni1, stronger effect = lower value 0.982 | S. cerevisiae deletion strains, locus YNL298W, strain CLA4, stronger effect = lower value 0.98 | S. cerevisiae deletion strains, locus YNL307C, strain MCK1, stronger effect = lower value 0.979 | S. cerevisiae deletion strains, locus YNL322C, strain KRE1 (second series), stronger effect = lower value 1 | S. cerevisiae deletion strains, locus YNL322C, strain KRE1, stronger effect = lower value 0.993 | S. cerevisiae deletion strains, locus YNR049C, strain mso1, stronger effect = lower value 0.995 | S. cerevisiae deletion strains, locus YNR052C, strain pop2, stronger effect = lower value 0.988 | S. cerevisiae deletion strains, locus YOL006C, strain TOP1, stronger effect = lower value 1.04 | S. cerevisiae deletion strains, locus YOL012C, strain htz1 0.96 | S. cerevisiae deletion strains, locus YOL147C, strain pex11, stronger effect = lower value 0.983 | S. cerevisiae deletion strains, locus YOR001W, strain rrp6, stronger effect = lower value 0.975 | S. cerevisiae deletion strains, locus YOR061W, strain CKA2, stronger effect = lower value 0.986 | S. cerevisiae deletion strains, locus YOR069W, strain VPS5, stronger effect = lower value 0.99 | S. cerevisiae deletion strains, locus YOR070C, strain gyp1, stronger effect = lower value 1 | S. cerevisiae deletion strains, locus YOR080W, strain dia2, stronger effect = lower value 0.997 | S. cerevisiae deletion strains, locus YOR083W, strain WHI5, stronger effect = lower value 0.973 | S. cerevisiae deletion strains, locus YOR106W, strain vam3, stronger effect = lower value 0.977 | S. cerevisiae deletion strains, locus YOR136W, strain idh2, stronger effect = lower value 0.987 | S. cerevisiae deletion strains, locus YOR144C, strain elg1, stronger effect = lower value 0.987 | S. cerevisiae deletion strains, locus YOR184W, strain ser1, stronger effect = lower value 0.978 | S. cerevisiae deletion strains, locus YOR231W, strain MKK1, stronger effect = lower value 1.01 | S. cerevisiae deletion strains, locus YOR265W, strain rbl2, stronger effect = lower value 0.996 | S. cerevisiae deletion strains, locus YOR270C, strain vph1, stronger effect = lower value 0.989 | S. cerevisiae deletion strains, locus YOR290C, strain snf2, stronger effect = lower value 0.997 | S. cerevisiae deletion strains, locus YOR316C, strain cot1, stronger effect = lower value 0.983 | S. cerevisiae deletion strains, locus YPL051W, strain arl3, stronger effect = lower value 0.995 | S. cerevisiae deletion strains, locus YPL055C, strain LGE1, stronger effect = lower value 1.01 | S. cerevisiae deletion strains, locus YPL078C, strain atp4, stronger effect = lower value 0.974 | S. cerevisiae deletion strains, locus YPL106C, strain sse1, stronger effect = lower value 1.02 | S. cerevisiae deletion strains, locus YPL240C, strain hsp82, stronger effect = lower value 1 | S. cerevisiae deletion strains, locus YPL241C, strain CIN2, stronger effect = lower value 0.993 | S. cerevisiae deletion strains, locus YPL256C, strain CLN2, stronger effect = lower value 1.02 | S. cerevisiae deletion strains, locus YPR119W, strain clb2, stronger effect = lower value 0.979 | S. cerevisiae deletion strains, locus YPR141C, strain kar3, stronger effect = lower value 0.981 | S. cerevisiae deletion strains, locus YPR163C, strain tif3, stronger effect = lower value 0.98 | S. cerevisiae deletion strains, locus YPR167C, strain met16, stronger effect = lower value 0.982 | S. cerevisiae deletion strains, strain wtn01, stronger effect = lower value 0.983 | S. cerevisiae strains, strain wild type, stronger effect = lower value 0.991
